Measurements reported in PubChem BioAssay (NCI).
This is part of a sample that, as a whole, favours compounds with a hit. Of some 83,000 tested, about 20% had one in any assay.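 Treatment: one concentration, 48 hours, 96-well format. Scoring: percent growth, with anything below 10 considered active.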 Active and inactive are the calls of the source.

Test system: MOLT-4 leukemia
Assay: NCI-60 one-dose screen, 48 h (100 = growth as untreated, 0 = no growth, -100 = all killed)
Details: 10 µM unless noted
Protocol: Growth inhibition of the MOLT-4 human tumor cell line is measured as a screen for anti-cancer activity. Cells are grown in 96 well plates and exposed to the test compound for 48 hours. Compounds are tested at a single concentration, which is 10^-5 M for most compounds. The reported endpoint is percent growth (GI% or GIPRCNT), where numbers from 0 - 100% represent growth inhibition, and numbers from -100% - 0 represent cell death. For example, a value of 40 represents 60% growth inhibition. A value of 0 means no net growth occurred over the course of the experiment. A value of -40 indicates 40% of cells at the beginning of the experiment died by the end of the experiment. A value of -100 means all cells are dead at the end of the experiment.
NCI-60 Human Tumor Cell Lines Screen was performed using the standard one-dose NCI protocol, which is described in more detail at https://dtp.cancer.gov/discovery_development/nci-60/default.htm.
Compounds with GIPRCNT values below 10 were considered active. Activity score was based on GIPRCNT using the following formula: […]
Score is 0 for GIPRCNT values of 100 or above, 50 for GIPRCNT values of 0, and 100 for GIPRCNT values of -100.

Row | SMILES | growth
1 | c1ccc(-c2nc(N3CCCNCC3)c3nc(-c4ccccc4)oc3n2)cc1 | 0.525% (active)
2 | CC[C@]1(O)CC2CN(CCc3c([nH]c4ccccc34)[C@@](C(=O)OC)(c3cc4c(cc3OC)N(C=O)[C@H]3[C@@](O)(C(=O)OC)[C@H](OC(C)=O)[C@]5(CC)C=CCN6CC[C@]43[C@@H]65)C2)C1 (stereo not given in full) | 21.6% (inactive)
3 | COc1ccc(-c2cc(-c3ccc(Cl)cc3)nc(NCCCCNc3ccnc4cc(Cl)ccc34)n2)cc1 | 3.22% (active)
4 | CNC(=O)c1cc(Oc2ccc3nc(NC(=O)c4ccc5ncccc5c4)sc3c2)ccn1 | 94.2% (inactive)
5 | Cn1cc(-c2nnc(-c3cn(C)c4ncccc34)o2)c2ccccc21 | 18.3% (inactive)
6 | CCOC(=O)c1cc(C#N)n2ncc3ccccc3c12 | 89.7% (inactive)
7 | Cc1cnc(N)nc1OCCNC(=O)c1cccc(-c2ccc(S(=O)(=O)Nc3ccc4c(c3)N(C(=O)C3CC3)CCC4)cc2)c1 | 37.7% (inactive)
8 | Cc1ccc(Cn2c(O)c(N=NC(=O)c3ccc(S(N)(=O)=O)cc3)c3ccccc32)cc1 | 93.8% (inactive)
9 | C[C@@H]1C[C@H]2C(=O)O[C@@H](C)[C@H](NC(=O)[C@H](Cc3cc(F)cc(F)c3)NC(=O)Nc3ccc(C4CC4)cc3F)C(=O)N3CCC[C@H]3C(=O)N3CCCC[C@H]3C(=O)N[C@@H](C)C(=O)N2C1 | 28.6% (inactive)
10 | CCCCCC1CCCCN1C(=O)OCCCC (stereo not given) | 99.5% (inactive)
11 | CCCCCCNC(=O)Nc1ncnc2c1ncn2-c1ccccc1 | 102% (inactive)
12 | CN(C)c1cc(NN=C(c2ccc(O)cc2)c2ccc(O)cc2)c([N+](=O)[O-])cc1[N+](=O)[O-] | 97.6% (inactive)
13 | CC(C)C1=NOC(=O)C1=Cc1cn(-c2cccnc2)nc1-c1ccccc1 | 11.8% (inactive)
14 | CC1(C)NCCC[C@]2(C)[C@H]3C=CC4=C5C[C@](C)(CO)CC[C@]5(C)CC[C@@]4(C)[C@]3(C)CC[C@@H]12 | -56.7% [100 µM] (active)
15 | Cc1ccccc1OC(=O)c1cccc(Cl)c1 | -16.3% (active)
16 | C=C(C)[C@@H]1CC[C@]2(C)[C@H](C(=O)C=C3[C@@H]4C[C@](C)(C(=O)N5CCN(C)CC5)CC[C@]4(C)CC[C@]32C)[C@@]1(C)CCC#N | -45.9% [100 µM] (active)
17 | COc1cc(C)cc2oc3oc(=N)c(C(=O)c4ccccc4)cc3c(=O)c12 | 98.1% (inactive)
18 | CCN(CC)c1ccc2cc(NC(=O)OCCNC(=O)CCNC(=O)[C@H](CC(C)C)NC(=O)C(C)(C)NC(=O)C(C)(C)NC(=O)[C@H](CC(C)C)NC(=O)CCNC(=O)C(C)(C)NC(=O)[C@H](CC(C)C)NC(=O)CCNC(=O)[C@@](C)(CC)NC(=O)[C@H](C)NC(=O)CCNC(=O)C(C)(C)NC(=O)[C@H](C)NC(=O)[C@@H]3CCCN3C(=O)[C@@](C)(CC)NC(=O)[C@H](Cc3ccccc3)NC(=O)C3CCCN3C(=O)C(C)(C)NC(=O)C3CCCN3C(=O)C(C)(C)NC(C)=O)c(=O)oc2c1 (stereo not given in full) | -62% (active)
19 | C=C(C)[C@@H]1CC[C@]2(COCCCN)CC[C@]3(C)[C@H](CC[C@@H]4[C@@](C)(CCCNCCCN)[C@H](C(=C)C)CC[C@]43C)[C@@H]12 | -31.6% [100 µM] (active)
20 | N/C(=N\c1nc2ccccc2[nH]1)NC(=O)Cc1cccc2ccccc12 | 30.4% (inactive)

Row | SMILES | growth
21 | CCN(CC)c1cc(N)c(Cc2c(N)cc(N(CC)CC)cc2Cl)c(Cl)c1 | 40.8% (inactive)
22 | CS(=O)(=O)c1cccnn1 | 132% (inactive)
23 | C#C[C@]1(O)CC[C@H]2[C@@H]3CC=C4c5nc(Nc6ncccn6)sc5CC[C@]4(C)[C@H]3CC[C@@]21C | 2.75% (active)
24 | CC1(C)CC[C@]2(C(=O)O)CC[C@]3(C)C(=CC[C@@H]4[C@@]5(C)C/C(=C/c6ccco6)C(=O)C(C)(C)[C@@H]5CC[C@]43C)[C@@H]2C1 | 2.21% [100 µM] (active)
25 | COC(=O)[C@]1(C)CC[C@]2(C)CC[C@]3(C)C(=CC(=O)[C@@H]4[C@@]5(C)CCC(=O)NC(C)(C)[C@@H]5CC[C@]43C)[C@@H]2C1 | -20.7% [100 µM] (active)
26 | CC(C)C1=NOC(=O)C1=Cc1cn(-c2ccccc2)nc1-c1ccc(Br)cc1 | -15.7% (active)
27 | O=C(CCNCc1ccccc1)c1ccccc1 | 109% (inactive)
28 | CCOC(=O)c1nn(C2CCCCO2)c2ccc(NC(=O)CN3CCOCC3)cc12 (stereo not given) | 96.1% (inactive)
29 | O=C1CC(c2ccc3c(c2)OCO3)Nc2ccccc21 (stereo not given) | 62.7% (inactive)
30 | Cc1nc(Cl)c2c(n1)N(C)c1ccc(Cl)cc1C(C)C2 (stereo not given) | 80.6% (inactive)
31 | COc1ccc(-c2cc(-c3ccc(Cl)cc3)nc(SCCCCCCC(=O)NO)n2)cc1 | 9.33% (active)
32 | O=C(Nc1cccc2cccnc12)c1cc(C(=O)c2ccc(Cl)cc2)n2ccc(-c3ccncc3)cc12 | 129% (inactive)
33 | CCCCCCSc1ncnc2nc[nH]c12 | 84.7% (inactive)
34 | C=C(C)[C@@H]1CC[C@]2(C)[C@H](CC[C@@H]3[C@@H]([C@@](C)(O)CCC=C(C)C)CC[C@]32C)[C@@]1(C)CCC(=O)N1CCN(C)CC1 | -41.2% [100 µM] (active)
35 | NNC(=O)c1ccc(C(=O)NN)cc1 | 130% (inactive)
36 | COc1ccc(-c2cc(-c3ccccc3)nc(SCCCCCC(=O)NO)n2)cc1 | 9.24% (active)
37 | O=C(Nc1cccc(F)c1)c1cc(=O)[nH]c2cc(Br)ccc12 | 45.8% (inactive)
38 | COc1cc2c(=O)[nH]c3cc([N+](=O)[O-])ccc3c2cc1[N+](=O)[O-] | 9.72% (active)
39 | COc1ccc2c(c1)c(-c1noc(C(=O)c3cn(C)c4ncc(Br)cc34)n1)cn2C | 77.2% (inactive)
40 | Fc1cc2[nH]ncc2c2c3c(c(-c4cn[nH]c4)nc12)CCCC3 | 2.1% (active)
